One sequence from publication PMC7862700, “An all-to-all approach to the identification of sequence-specific readers for epigenetic DNA modifications on cytosine” can be followed below.

Assay in all cases: DAPPL (digital affinity profiling via proximity ligation, sequencing); 10 mM Tris-HCl pH 7.5, 50 mM NaCl, 1 mM DTT, 4% glycerol, room temperature, 30 min; GST-TFs on glutathione beads, 16-mer random dsDNA library, 0.1% formaldehyde crosslink after washing; high values mean tight binding
The target in one experiment is T1, FLI1 (Homo sapiens, UniProt Q01543 1-452).
T1 sequence: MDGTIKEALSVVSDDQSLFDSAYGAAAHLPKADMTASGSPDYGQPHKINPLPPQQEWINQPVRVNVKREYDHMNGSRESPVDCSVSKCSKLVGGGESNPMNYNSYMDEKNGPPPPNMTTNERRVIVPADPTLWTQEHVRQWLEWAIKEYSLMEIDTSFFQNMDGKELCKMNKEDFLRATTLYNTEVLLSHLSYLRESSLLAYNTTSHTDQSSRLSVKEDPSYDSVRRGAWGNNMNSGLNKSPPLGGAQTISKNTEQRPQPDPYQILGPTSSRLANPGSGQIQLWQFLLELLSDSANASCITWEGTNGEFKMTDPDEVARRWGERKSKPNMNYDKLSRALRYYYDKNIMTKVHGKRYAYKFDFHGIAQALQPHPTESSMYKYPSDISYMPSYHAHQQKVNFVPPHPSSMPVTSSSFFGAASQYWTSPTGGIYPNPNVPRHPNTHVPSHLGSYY
The note with it: protein: recombinant; tags: N-terminal GST; dsDNA, one strand shown. In outline:
(§1)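 The binding signal reported is, for every hexamer, its read frequency for a factor over its read frequency for the tag-only sample. Reads came from pools of yeast-expressed, GST-fused human transcription factors on glutathione beads, barcoded with DNA and mixed with that sample, which were incubated with 200 nmole of a random double-stranded 16-mer DNA library in Tris/NaCl/DTT/glycerol buffer at room temperature for 30 min. After washing, the pools were crosslinked with 0.1% formaldehyde, proximity-ligated with BsaI/T4 ligase for 1 h at 37 °C, PCR-amplified and sequenced on an Illumina NextSeq500.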

The next experiment concerns the target T2, ELK1 (Homo sapiens, UniProt P19419 1-428).
T2 sequence: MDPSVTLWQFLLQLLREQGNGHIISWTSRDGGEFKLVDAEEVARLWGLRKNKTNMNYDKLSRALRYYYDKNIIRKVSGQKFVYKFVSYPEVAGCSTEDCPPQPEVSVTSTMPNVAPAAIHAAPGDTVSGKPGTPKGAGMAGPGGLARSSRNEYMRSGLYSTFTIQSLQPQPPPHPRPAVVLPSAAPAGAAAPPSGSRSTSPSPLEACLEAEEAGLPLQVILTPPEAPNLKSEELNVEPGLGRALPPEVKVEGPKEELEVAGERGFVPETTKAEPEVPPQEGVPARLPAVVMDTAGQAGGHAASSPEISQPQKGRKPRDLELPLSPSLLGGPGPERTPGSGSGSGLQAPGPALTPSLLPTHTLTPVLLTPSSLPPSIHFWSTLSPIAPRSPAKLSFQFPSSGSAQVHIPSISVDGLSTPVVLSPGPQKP
To be noted: protein: recombinant; tags: N-terminal GST; dsDNA, one strand shown. In outline: as §1

Another experiment addresses T3, GABPA (Homo sapiens, UniProt Q06546 1-454).
T3 sequence: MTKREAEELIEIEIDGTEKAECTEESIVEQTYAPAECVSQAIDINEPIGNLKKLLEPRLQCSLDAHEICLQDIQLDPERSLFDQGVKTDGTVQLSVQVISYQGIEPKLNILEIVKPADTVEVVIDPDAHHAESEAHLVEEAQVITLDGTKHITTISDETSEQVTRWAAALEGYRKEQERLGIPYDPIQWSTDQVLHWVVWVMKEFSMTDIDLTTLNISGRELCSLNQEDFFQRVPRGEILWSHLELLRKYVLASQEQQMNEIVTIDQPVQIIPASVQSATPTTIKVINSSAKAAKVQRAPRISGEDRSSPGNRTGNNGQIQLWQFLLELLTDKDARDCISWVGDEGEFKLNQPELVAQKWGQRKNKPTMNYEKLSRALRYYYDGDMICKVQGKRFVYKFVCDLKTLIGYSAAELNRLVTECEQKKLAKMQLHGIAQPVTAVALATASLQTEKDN
The note with it: protein: recombinant; tags: N-terminal GST; dsDNA, one strand shown. The procedure, abridged:
as §1

In another experiment the target is T4, ERG (Homo sapiens, UniProt P11308 1-479).
T4 sequence: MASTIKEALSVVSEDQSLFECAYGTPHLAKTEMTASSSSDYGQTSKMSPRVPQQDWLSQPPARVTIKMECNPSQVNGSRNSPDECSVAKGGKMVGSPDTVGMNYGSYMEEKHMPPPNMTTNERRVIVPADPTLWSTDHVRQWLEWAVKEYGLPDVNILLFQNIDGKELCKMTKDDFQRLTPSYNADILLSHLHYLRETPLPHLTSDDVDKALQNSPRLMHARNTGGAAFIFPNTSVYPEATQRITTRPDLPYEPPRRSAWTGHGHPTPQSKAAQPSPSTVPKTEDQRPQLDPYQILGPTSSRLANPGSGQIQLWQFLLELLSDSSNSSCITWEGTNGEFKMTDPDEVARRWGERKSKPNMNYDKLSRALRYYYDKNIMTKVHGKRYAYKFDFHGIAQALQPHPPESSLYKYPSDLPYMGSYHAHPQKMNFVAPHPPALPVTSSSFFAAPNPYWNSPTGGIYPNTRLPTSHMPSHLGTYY
The note with it: protein: recombinant; tags: N-terminal GST; dsDNA, one strand shown. The procedure, abridged:
as §1

A further experiment has as its target ELF1 (Homo sapiens, UniProt P32519 1-619). The note with it: protein: recombinant; tags: N-terminal GST; dsDNA, one strand shown. The procedure, abridged:
as §1

The next experiment deals with T5, EHF (Homo sapiens, UniProt Q9NZC4 1-300).
T5 sequence: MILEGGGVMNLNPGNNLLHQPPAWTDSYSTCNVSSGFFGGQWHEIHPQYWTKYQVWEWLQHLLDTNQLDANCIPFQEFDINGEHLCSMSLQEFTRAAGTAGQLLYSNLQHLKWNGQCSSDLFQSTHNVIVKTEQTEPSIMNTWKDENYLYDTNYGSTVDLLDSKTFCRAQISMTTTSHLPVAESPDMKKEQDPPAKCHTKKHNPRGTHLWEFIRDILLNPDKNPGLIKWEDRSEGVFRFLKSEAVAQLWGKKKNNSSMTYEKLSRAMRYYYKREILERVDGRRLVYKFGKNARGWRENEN
To be noted: protein: recombinant; tags: N-terminal GST; dsDNA, one strand shown. The procedure, abridged: as §1

The target in a further experiment is SPI1 (Homo sapiens, UniProt P17947 1-270). The note with it: protein: recombinant; tags: N-terminal GST; dsDNA, one strand shown. The procedure, abridged: as §1
The target of another experiment is SPIB (Homo sapiens, UniProt Q01892 1-262). The note with it: protein: recombinant; tags: N-terminal GST; dsDNA, one strand shown. The procedure, abridged:
as §1

The next experiment deals with T6, ELK3 (Homo sapiens, UniProt P41970 1-407).
T6 sequence: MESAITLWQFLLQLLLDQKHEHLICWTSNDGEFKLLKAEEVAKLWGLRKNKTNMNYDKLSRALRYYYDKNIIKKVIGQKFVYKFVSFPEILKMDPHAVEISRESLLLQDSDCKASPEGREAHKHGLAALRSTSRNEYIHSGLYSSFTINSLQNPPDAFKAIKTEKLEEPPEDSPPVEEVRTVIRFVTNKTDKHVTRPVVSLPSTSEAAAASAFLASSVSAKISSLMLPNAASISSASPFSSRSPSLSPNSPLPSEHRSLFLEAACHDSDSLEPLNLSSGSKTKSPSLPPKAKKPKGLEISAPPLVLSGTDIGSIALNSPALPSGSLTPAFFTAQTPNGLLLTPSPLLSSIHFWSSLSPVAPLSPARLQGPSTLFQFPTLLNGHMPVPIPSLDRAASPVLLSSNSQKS
The note with it: protein: recombinant; tags: N-terminal GST; dsDNA, one strand shown. The procedure, abridged:
as §1

For the next experiment, the target named is T7, FEV (Homo sapiens, UniProt Q99581 1-238).
T7 sequence: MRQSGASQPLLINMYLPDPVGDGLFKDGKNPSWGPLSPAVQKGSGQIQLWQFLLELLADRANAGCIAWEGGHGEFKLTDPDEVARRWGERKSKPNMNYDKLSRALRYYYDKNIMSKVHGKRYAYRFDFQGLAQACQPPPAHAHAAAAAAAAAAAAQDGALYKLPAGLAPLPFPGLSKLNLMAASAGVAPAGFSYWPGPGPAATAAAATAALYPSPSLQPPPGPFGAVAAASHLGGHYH
The note with it: protein: recombinant; tags: N-terminal GST; dsDNA, one strand shown. The procedure, abridged:
as §1

The target of a further experiment is ETV5 (Homo sapiens, UniProt P41161 1-510). To be noted: protein: recombinant; tags: N-terminal GST; dsDNA, one strand shown. In outline: as §1
In the next experiment the target is HSF1 (Homo sapiens, UniProt Q00613 1-529). To be noted: protein: recombinant; tags: N-terminal GST; chain copies: 3; dsDNA, one strand shown. The procedure, abridged:
as §1

For a further experiment, the target named is T8, SPIC (Homo sapiens, UniProt Q8N5J4 1-248).
T8 sequence: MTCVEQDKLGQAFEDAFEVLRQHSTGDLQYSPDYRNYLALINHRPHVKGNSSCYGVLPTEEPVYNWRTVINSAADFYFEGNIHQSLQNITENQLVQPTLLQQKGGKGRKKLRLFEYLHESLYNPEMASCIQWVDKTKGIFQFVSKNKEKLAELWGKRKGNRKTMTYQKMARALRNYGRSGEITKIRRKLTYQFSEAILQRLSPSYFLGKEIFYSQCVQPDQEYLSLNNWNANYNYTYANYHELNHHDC
To be noted: protein: recombinant; tags: N-terminal GST; dsDNA, one strand shown. In outline:
as §1

A further experiment addresses ELF4 (Homo sapiens, UniProt Q99607 1-663). The note with it: protein: recombinant; tags: N-terminal GST; dsDNA, one strand shown. In outline:
as §1

In a further experiment the target is T9, ELK4 (Homo sapiens, UniProt P28324-2 1-405).
T9 sequence: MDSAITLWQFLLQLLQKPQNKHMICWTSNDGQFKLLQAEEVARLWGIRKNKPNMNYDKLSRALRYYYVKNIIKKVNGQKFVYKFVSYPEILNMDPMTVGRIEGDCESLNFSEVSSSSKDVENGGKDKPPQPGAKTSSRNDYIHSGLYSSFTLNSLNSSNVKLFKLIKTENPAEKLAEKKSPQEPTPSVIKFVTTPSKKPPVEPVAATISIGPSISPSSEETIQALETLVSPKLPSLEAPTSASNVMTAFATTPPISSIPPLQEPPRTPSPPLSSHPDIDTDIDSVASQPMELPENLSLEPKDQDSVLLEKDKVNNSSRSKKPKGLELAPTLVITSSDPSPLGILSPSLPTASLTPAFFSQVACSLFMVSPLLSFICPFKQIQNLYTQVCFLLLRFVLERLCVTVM
The note with it: protein: recombinant; tags: N-terminal GST; dsDNA, one strand shown. The procedure, abridged:
as §1

A further experiment has as its target T10, ETV2 (Homo sapiens, UniProt O00321 1-342).
T10 sequence: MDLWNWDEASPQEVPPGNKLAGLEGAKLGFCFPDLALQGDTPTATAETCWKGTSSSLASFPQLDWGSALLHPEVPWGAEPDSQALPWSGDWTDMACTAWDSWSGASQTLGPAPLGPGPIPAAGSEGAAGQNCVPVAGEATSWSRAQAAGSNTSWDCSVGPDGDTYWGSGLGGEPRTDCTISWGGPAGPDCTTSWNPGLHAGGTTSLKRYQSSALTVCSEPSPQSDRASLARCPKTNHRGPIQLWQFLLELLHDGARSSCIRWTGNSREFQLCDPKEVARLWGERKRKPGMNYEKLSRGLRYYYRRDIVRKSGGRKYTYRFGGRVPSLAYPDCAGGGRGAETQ
To be noted: protein: recombinant; tags: N-terminal GST; dsDNA, one strand shown. In outline: as §1

Another experiment deals with CRX (Homo sapiens, UniProt O43186 1-299). The note with it: protein: recombinant; tags: N-terminal GST; dsDNA, one strand shown. The procedure, abridged: as §1
The target of another experiment is ETV1 (Homo sapiens, UniProt P50549 1-477). The note with it: protein: recombinant; tags: N-terminal GST; dsDNA, one strand shown. In outline:
as §1

Chain of ELF1 (P32519 whole entry): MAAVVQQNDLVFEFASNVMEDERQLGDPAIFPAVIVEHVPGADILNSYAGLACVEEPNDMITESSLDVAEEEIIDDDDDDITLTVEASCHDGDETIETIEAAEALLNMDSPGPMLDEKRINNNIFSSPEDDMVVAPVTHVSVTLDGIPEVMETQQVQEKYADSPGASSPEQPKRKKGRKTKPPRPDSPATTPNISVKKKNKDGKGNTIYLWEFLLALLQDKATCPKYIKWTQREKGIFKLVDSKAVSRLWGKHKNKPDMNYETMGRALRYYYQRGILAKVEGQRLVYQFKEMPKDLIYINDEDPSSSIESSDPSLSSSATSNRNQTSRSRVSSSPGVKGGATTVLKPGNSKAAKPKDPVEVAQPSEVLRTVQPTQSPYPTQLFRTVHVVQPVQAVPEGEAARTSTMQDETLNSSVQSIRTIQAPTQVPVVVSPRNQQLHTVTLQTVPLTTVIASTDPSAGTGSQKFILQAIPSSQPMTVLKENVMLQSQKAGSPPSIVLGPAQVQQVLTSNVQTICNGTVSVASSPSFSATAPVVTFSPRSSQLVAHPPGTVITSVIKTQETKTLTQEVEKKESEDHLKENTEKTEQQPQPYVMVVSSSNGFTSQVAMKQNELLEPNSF
Chain of HSF1 (Q00613 whole entry): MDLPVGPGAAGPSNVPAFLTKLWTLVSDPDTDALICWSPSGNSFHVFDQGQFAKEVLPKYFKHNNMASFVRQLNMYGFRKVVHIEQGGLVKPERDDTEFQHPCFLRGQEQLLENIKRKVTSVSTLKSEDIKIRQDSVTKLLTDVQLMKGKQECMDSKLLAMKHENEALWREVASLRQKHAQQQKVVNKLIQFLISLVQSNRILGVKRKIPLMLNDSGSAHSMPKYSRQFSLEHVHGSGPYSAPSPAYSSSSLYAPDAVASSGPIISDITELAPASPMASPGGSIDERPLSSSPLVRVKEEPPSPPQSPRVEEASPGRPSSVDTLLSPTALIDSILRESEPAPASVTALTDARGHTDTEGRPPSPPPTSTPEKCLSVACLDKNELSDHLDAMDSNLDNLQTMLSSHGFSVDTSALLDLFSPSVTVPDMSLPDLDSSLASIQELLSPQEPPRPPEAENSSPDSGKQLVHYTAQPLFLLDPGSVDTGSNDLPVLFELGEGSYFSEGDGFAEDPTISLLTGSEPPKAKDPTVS
Chain of CRX (O43186 whole entry): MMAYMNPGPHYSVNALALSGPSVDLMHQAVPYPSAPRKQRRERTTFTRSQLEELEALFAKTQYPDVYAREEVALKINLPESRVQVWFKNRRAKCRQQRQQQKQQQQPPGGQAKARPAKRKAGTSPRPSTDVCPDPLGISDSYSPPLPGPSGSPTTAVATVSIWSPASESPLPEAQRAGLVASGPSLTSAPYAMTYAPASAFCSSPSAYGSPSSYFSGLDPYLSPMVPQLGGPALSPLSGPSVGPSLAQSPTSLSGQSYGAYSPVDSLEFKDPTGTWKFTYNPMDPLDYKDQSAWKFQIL
Chain of ELF4 (Q99607 whole entry): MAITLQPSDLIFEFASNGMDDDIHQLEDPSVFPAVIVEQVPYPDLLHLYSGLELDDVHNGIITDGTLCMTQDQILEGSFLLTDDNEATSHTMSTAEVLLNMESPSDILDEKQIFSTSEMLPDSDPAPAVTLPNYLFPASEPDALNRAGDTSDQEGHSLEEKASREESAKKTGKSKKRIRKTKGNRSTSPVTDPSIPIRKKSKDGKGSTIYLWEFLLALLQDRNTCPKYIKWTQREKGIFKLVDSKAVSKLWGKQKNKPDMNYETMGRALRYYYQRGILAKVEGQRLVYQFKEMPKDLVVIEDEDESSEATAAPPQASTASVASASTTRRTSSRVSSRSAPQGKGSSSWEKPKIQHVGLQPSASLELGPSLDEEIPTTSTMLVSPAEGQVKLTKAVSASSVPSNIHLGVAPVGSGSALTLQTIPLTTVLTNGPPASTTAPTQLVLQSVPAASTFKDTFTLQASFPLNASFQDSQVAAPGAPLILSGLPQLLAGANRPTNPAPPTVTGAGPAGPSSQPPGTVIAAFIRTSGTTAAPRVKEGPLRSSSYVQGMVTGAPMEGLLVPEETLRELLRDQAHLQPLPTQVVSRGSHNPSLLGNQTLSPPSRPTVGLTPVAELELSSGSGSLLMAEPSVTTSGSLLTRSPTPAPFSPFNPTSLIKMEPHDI
Chain of ETV5 (P41161 whole entry): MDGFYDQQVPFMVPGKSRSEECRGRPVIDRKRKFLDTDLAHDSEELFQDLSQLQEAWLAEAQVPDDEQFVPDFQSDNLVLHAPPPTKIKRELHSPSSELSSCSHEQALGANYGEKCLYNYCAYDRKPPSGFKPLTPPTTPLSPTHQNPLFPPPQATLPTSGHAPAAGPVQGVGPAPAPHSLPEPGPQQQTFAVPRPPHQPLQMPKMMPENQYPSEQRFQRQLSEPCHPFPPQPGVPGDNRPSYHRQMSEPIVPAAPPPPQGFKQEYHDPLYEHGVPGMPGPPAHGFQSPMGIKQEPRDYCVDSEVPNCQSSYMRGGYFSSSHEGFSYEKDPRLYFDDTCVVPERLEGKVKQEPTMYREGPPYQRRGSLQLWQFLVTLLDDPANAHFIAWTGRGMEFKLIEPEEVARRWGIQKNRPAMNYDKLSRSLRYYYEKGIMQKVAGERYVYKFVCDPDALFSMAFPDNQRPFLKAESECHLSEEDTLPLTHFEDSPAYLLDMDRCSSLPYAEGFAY
Chain of SPIB (Q01892 whole entry): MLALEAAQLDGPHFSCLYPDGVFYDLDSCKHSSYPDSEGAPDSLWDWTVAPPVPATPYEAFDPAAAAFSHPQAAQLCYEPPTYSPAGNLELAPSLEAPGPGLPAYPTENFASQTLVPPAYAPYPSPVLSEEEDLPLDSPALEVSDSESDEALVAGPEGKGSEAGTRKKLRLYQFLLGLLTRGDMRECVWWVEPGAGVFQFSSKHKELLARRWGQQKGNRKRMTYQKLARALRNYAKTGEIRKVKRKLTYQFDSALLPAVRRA
Chain of ETV1 (P50549 whole entry): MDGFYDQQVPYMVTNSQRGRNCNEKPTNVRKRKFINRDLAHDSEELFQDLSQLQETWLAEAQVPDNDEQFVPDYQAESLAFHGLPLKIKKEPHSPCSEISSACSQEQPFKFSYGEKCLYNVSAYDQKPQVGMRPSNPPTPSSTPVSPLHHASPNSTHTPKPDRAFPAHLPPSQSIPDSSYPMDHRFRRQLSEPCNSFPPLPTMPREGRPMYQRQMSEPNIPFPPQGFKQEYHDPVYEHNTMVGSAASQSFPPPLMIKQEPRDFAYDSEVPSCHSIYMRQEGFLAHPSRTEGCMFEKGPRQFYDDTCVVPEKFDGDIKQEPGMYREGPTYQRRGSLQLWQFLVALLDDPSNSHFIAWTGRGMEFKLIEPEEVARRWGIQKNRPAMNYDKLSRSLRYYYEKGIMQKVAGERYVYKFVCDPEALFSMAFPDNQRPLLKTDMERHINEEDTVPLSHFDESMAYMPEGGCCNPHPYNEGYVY

As for GATGAA, the binding signal in the experiment with FLI1 was 1.23 fold enrichment (6-mer frequency, TF over GST control); with ELK1, 1.26 fold enrichment (6-mer frequency, TF over GST control); in the experiment with GABPA it was 1.2 fold enrichment (6-mer frequency, TF over GST control); in the experiment with ERG, 1.17 fold enrichment (6-mer frequency, TF over GST control); in the experiment with ELF1 it was 1.18 fold enrichment (6-mer frequency, TF over GST control); in the experiment with EHF, 1.15 fold enrichment (6-mer frequency, TF over GST control). Moreover, the binding signal with SPI1 is 1.1 fold enrichment (6-mer frequency, TF over GST control); with SPIB, 1.24 fold enrichment (6-mer frequency, TF over GST control); with ELK3, 1.11 fold enrichment (6-mer frequency, TF over GST control); with FEV, 1.13 fold enrichment (6-mer frequency, TF over GST control); with ETV5, 1.13 fold enrichment (6-mer frequency, TF over GST control); in the experiment with HSF1 it was 1.21 fold enrichment (6-mer frequency, TF over GST control). The binding signal with SPIC was 1.11 fold enrichment (6-mer frequency, TF over GST control); with ELF4 it was 1.2 fold enrichment (6-mer frequency, TF over GST control); with ELK4 it was 1.21 fold enrichment (6-mer frequency, TF over GST control); with ETV2, 1.13 fold enrichment (6-mer frequency, TF over GST control); with CRX it was 1.22 fold enrichment (6-mer frequency, TF over GST control); with ETV1 it was 1.27 fold enrichment (6-mer frequency, TF over GST control).
